Data as given in PubChem BioAssay AID763 (NMMLSC, 2007).

Each compound was assayed against fMet-Leu-Phe receptor (Homo sapiens) (UniProt P21462) (assay: FPR1 fluorescent ligand binding inhibitors, SAR follow-up, selectivity assay for FPRL1 ligand SAR project, cell-based, single concentration (AID 763)). Settings: FPR1-expressing cells, stronger effect = higher value; at 5.4 µM unless noted; call rule not given here.
fMet-Leu-Phe receptor (Homo sapiens), sequence (P21462 whole entry, looked up): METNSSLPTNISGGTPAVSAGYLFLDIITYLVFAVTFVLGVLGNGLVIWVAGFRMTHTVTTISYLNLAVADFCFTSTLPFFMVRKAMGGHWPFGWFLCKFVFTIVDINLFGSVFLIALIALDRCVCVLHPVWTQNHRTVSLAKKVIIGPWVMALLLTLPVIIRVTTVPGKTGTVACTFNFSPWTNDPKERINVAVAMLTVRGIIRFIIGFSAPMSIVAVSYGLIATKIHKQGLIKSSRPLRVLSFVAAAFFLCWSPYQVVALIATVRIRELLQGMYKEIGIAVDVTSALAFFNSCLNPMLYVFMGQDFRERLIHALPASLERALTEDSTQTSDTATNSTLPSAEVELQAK

inhibition, inactive:
CCOC(=O)N1CCN(c2nc(-c3ccccc3)c3cc(C)ccc3n2)CC1 -2.1% [at 5.9 µM]
COc1ccc(-c2cn3cccnc3n2)cc1NC(=O)C1CCCC1 6.6% [at 6.6 µM]
O=C(c1ccccc1)N1CCN(c2nc(-c3ccccc3)c3ccccc3n2)CC1 1.8% [at 5.6 µM]
COc1ccc(-c2cn3cccnc3n2)cc1NC(=O)c1cc(C)cc(C)c1 -0.5% [at 6 µM]
Cc1ccc(C(=O)N2CCN(c3nc(-c4ccccc4)c4cc(Br)ccc4n3)CC2)cc1 -4.3% [at 4.6 µM]
COc1cccc(-c2cc(C(F)(F)F)nc(N3CCN(c4ccccc4)CC3)n2)c1 -7.4%
COc1ccc(-c2cn3cccnc3n2)cc1NC(=O)c1ccccc1OC 3.8% [at 5.9 µM]
COc1ccc(-c2cn3cccnc3n2)cc1NC(=O)c1cccc(C(F)(F)F)c1 -2%
COc1cc(OC)cc(C(=O)Nc2cc(-c3cn4cccnc4n3)ccc2OC)c1 4.4% [at 5.5 µM]
COc1ccccc1-c1cc(C(F)(F)F)nc(N2CCN(c3ccc(F)cc3)CC2)n1 -2.5% [at 5.1 µM]
O=C(O)CC1(CC(=O)N2CCN(c3nc(-c4ccccc4Cl)c4cc(Br)ccc4n3)CC2)CCCC1 -1.2% [at 3.9 µM]
Fc1ccc(-c2cc(C(F)(F)F)nc(N3CCN(c4cccc(Cl)c4)CC3)n2)cc1 5.6% [at 5.1 µM]
Cc1c(-c2cccc(NC(=O)C(C)(C)C)c2)nc2ncccn12 4.9% [at 7.2 µM]
O=C(O)CCC(=O)N1CCN(c2nc(-c3ccccc3)c3cc([N+](=O)[O-])ccc3n2)CC1 -0.6% [at 5.1 µM]
COc1ccc(-c2cn3cccnc3n2)cc1NC(=O)C(C)Oc1ccccc1 (stereo not drawn) 3.7% [at 5.7 µM]
COc1ccc(-c2cn3cccnc3n2)cc1NC(=O)Cc1ccccc1 -1.4% [at 6.2 µM]
Clc1ccccc1-c1nc(N2CCN(c3ccccc3)CC2)nc2ccc(Br)cc12 1.5% [at 4.6 µM]
FC(F)(F)c1cc(-c2cccs2)nc(N2CCN(C(c3ccccc3)c3ccccc3)CC2)n1 -2.4% [at 4.6 µM]
CC(=O)N1CCN(c2nc(-c3ccccc3)c3cc(Cl)ccc3n2)CC1 2.2% [at 6.1 µM]
O=C(O)CCC(=O)N1CCN(c2nc(-c3ccccc3)c3ccccc3n2)CC1 6.1% [at 5.7 µM]
Clc1cccc(-c2nc(N3CCN(c4ccccn4)CC3)nc3c2COc2ccccc2-3)c1 1.7% [at 4.9 µM]
CCOC(=O)N1CCN(c2nc(-c3ccc(C)cc3)cc(C(F)F)n2)CC1 1.5% [at 5.9 µM]
Cc1ccc2nc(N3CCN(C(=O)CCC(=O)O)CC3)nc(-c3ccccc3)c2c1 5.7% [at 5.5 µM]
CC(C)(C)OC(=O)N1CCN(c2nc(-c3ccccc3)c3ccccc3n2)CC1 -1.7% [at 5.7 µM]
CCCCN1CCN(c2nc(-c3ccccc3)c3cc(C)ccc3n2)CC1 -1.5% [at 5.6 µM]
COc1ccc(-c2cn3cccnc3n2)cc1NC(=O)CCC1CCCCC1 -4.2% [at 5.9 µM]
C/C=C\C(=O)Nc1cc(-c2cn3cccnc3n2)ccc1OC 4% [at 7.2 µM]
COc1ccc(-c2cn3cccnc3n2)cc1NC(=O)c1ccc(C(C)(C)C)cc1 5.7% [at 5.6 µM]
COc1ccc(-c2cn3cccnc3n2)cc1NC(=O)COc1ccccc1 5.8% [at 5.9 µM]
CC(N)C(=O)N1CCN(c2nc(-c3ccccc3)c3cc([N+](=O)[O-])ccc3n2)CC1 (stereo not drawn) -1.4% [at 5.5 µM]
COc1ccc(-c2cc(-c3ccc(F)cc3)nc(N3CCN(C)CC3)n2)cc1 -4.8% [at 5.9 µM]
CCCC(=O)Nc1cccc(-c2cn3cccnc3n2)c1 -1.6% [at 7.9 µM]
CCOC(=O)N1CCN(c2nc(-c3ccccc3)c3ccccc3n2)CC1 3.6% [at 6.1 µM]
